Hits are enriched below; roughly 7.1% of the tested compounds scored in any of these assays.
ATXN viability – Viability Counterscreen for Primary qHTS for Inhibitors of ATXN expression | S2 cells (HEK-293 line with an ATXN2-luciferase reporter) viability, CellTiter-Fluor protease fluorescence, 24 h | AID 651635, 2014 | 0.49% of 400,000 active | Potency, µM (top dose mostly 56.7 µM), most hits filed as cytotoxic; further: potency means the concentration at half of the fitted maximal effect; nearly all actives have a fitted effect of over 40% in size
MCF10A rerep – A quantitative high throughput screen for small molecules that induce DNA re-replication in MCF 10a normal breast cells. MCF 10A DNA re-replication, Hoechst nuclear intensity, 48 h. Potency, µM (series often up to 46.1 µM), inactives show top-dose activity, positive = re-replication, usual class: activators. 2.9% of 350,000 active. AID 624296, 2012; further: potency means the concentration at half of the fitted maximal effect; % of control where 0% means no effect; nearly all actives have a fitted effect of over 50% in size
SW480 rerep – A quantitative high throughput screen for small molecules that induce DNA re-replication in SW480 colon adenocarcinoma cells; Potency, µM (series often up to 46.1 µM), for the others: at the highest dose re-replication activation, actives largely listed as activators; 1.8% of 340,000 active; SW480 DNA re-replication, Hoechst DNA content imaging, 48 h; further: potency means the concentration at half of the fitted maximal effect; % of control where 0% means no effect; nearly all actives have a fitted effect of over 55% in size
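Compounds, transferred as 23 nL by pin tool, were incubated with cells for 48 hr; DNA content per nucleus was then quantified by Hoechst staining and fluorescence plate imaging.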
PINK1 expr mod – A Quantitative High throughput Screen to Identify Chemical Modulators of PINK1 Expression; AID 624263, 2012; Potency, µM (doses to about 76.6 µM), for the others: at the top dose activation (PINK1 increase), most hits filed as activators; PINK1 immunofluorescence, high-content cytometry, 24 h; 0.2% of 410,000 active; active means well fitted activation curve with a large enough effect; inconclusive means small, poorly fitted or top-dose-only effect; cell line not stated here; further: potency means the concentration at half of the fitted maximal effect; % of control where 0% means no effect; nearly all actives have a fitted effect of over 65% in size
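Readout is PINK1 immunofluorescence, quantified alongside mitochondrial, cell and nuclear markers by laser-scanning microplate cytometry. Cells from a stable line were exposed to compound titrations (5 concentrations) for 24 hours, with CCCP controls.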
ATXN2 expr inh – Primary qHTS for Inhibitors of ATXN expression. HEK-293 ATXN2-luciferase reporter, luminescence, 24 h. Potency, µM (doses to about 57 µM), for inactives: top-dose activity change, negative = inhibition, actives largely listed as inhibitors. 0.72% of 360,000 active; further: potency means the concentration at half of the fitted maximal effect; on the % scale 0 is the no-effect control and ±100 the full control effect; nearly all actives have a fitted effect of over 55% in size
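qHTS (up to 57 uM final) was run with 24 h compound exposure of reporter cells at 37 °C. Each well was multiplexed: SteadyGlo luminescence measured ATXN2-luciferase expression after a fluorogenic Gly-Phe-AFC viability readout (25 uM final).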
IL1B secr inh – qHTS for Inhibitors of Inflammasome Signaling: IL-1-beta AlphaLISA Primary Screen. THP-1 LPS/ATP IL-1B secretion, AlphaLISA, 16 h; stronger effect = lower value. activity change, % at 57.5 µM. 4.7% of 360,000 active; in the data active means activity change below about -50%; inconclusive means mostly about -30% to -49%; further: on the % scale 0 is the no-effect control and ±100 the full control effect
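THP-1 cells pretreated 1 hr with compounds (up to 57.5 uM final), then stimulated with LPS (250 ng/mL final) plus ATP (1.25 mM final); secreted IL-1B measured by AlphaLISA after 16 hr, decreased signal indicating inhibition.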
* marks the source's active call; other numbers are inactive results; i = inactive; ? = inconclusive; . = no result shown; ! = not active in a repeat; [ ] = another dose, or the depositor's remark. Unless noted, the call rests on the fitted dose curve; in most records, active means well fitted curve in the direction sought with a large enough effect; inconclusive means small, poorly fitted or top-dose-only effect, or another doubt; inactive means no such curve, though single readings can be large; an effect the other way counts as inactive or inconclusive.

SMILES | ATXN viability | MCF10A rerep | SW480 rerep | PINK1 expr mod | ATXN2 expr inh | IL1B secr inh
Cc1ccc(Cl)cc1NS(=O)(=O)c1cc2c3c(c1)CC(=O)N3CCC2 | . | . | . | 4% | . | .
CCCC(C)c1nnc(NC(=O)C2CCCO2)s1 (configuration not stated) | i | 5.2µM* | 21µM* | -4%[38.3 µM] | 34% | 15
COc1ccc(C(NC(C)=O)c2cc(Cl)c3cccnc3c2O)cc1OC (configuration not stated) | ? | ? | 1.6µM* | -4% | ? | 116
Cc1ccc(S(=O)(=O)CCc2nnc(N)s2)cc1C | i | -15% | 17% | . | 5% | 21
C=CC[n+]1ccc(/C=C2\C=Cc3cc(C)ccc3N2CC)c2ccccc21 | 9.5µM* | ? | 101% | 3.2µM* | ? | -66*
CC1=Nc2cc(C(=O)NCCc3ccc(Cl)cc3)ccc2Sc2ccc(C)cc21 | . | . | . | 1% | . | .
O=C(/C=C/c1ccco1)NC(=S)Nc1cccc(-c2nc3ccccc3o2)c1 | i | 3.7µM* | 9.2µM* | 6% | 16% | 37
C=CCn1c(=O)c2c3c(sc2n2c(Nc4ccc(OC)cc4)nnc12)CCCC3 | i | 13% | -2% | 3% | -1% | -71*
CCC1CN(C(=O)NCc2ccc(C)cc2)c2cc(Cl)ccc2O1 (configuration not stated) | i | 6% | 5% | 0% | 6% | -26
COc1ccc(-c2nnc(SCCOc3ccccc3C)o2)cc1OC | i | . | . | 5% | -3% | .
CC(C)c1nc(SCC(=O)NC2CCCCC2)c2ccccc2n1 | i | 1% | 4% | 0% | -2% | -7
N#Cc1c(-c2ccccc2)cc2nc3ccccc3n2c1N | i | 12µM* | 5% | 7% | 25% | -5
Cc1ccc(Nc2nc(-c3c(C)nc4ncccn34)cs2)cc1 | ? | ? | 0.058µM* | 4% | 13% | -98*
COc1ccccc1NC(=O)CSC1=NCCN1 | i | -57% | -692% | 1% | 21% | 2
O=C(Cc1ccccc1)NCCc1csc2nc(-c3ccc(Cl)cc3)nn12 | ? | . | . | 0% | -1% | .
Cc1ccc(-c2nnc(N3CCN(CCO)CC3)c3ccccc23)cc1 | i | 13% | -1% | 5% | -14% | ?
Cc1ccc(C(C)C)cc1NC(=O)Nc1ccc([N+](=O)[O-])cc1 | ? | ? | -6% | ? | . | -52*
Cn1ccnc1C(O)c1cc(C(C)(C)C)c(O)c(C(C)(C)C)c1 (configuration not stated) | i | 26% | -2% | 0%[38.3 µM] | -7% | -93*
Cc1cc(-c2cc(F)cc3c2OC(CNC(=O)[C@@H]2CCC(=O)N2)C3)ccc1F (some centres not stated) | i | . | . | -1% | . | .
COc1ccc(C)cc1NC(=O)CNC(c1ccccc1)c1ccc(C)cc1 (configuration not stated) | i | ? | 2.6µM* | 6% | 0% | 115
COC(=O)c1sccc1N/N=C/c1cccc(OC)c1O | i | ? | -2% | 9% | ? | -12
Cc1ccc2nc(-c3ccccc3C)c(CN(CC3CCCO3)C(=O)c3cccs3)cc2c1 (configuration not stated) | i | . | . | 1% | . | .
C=C1NN(C(C)C(=O)O)C(=O)N1c1ccc(OCc2ccccc2)cc1 (configuration not stated) | . | . | . | 0% | . | .
O=C(NCCc1ccc(Cl)cc1)C(=O)NCC(c1ccc2c(c1)OCO2)N1CCOCC1 (configuration not stated) | . | . | . | 0% | . | .
O=[N+]([O-])c1ccc(Nc2ccc(F)cc2)nc1 | i | -2% | 0% | 3% | -3% | -11
SMILES | ATXN viability | MCF10A rerep | SW480 rerep | PINK1 expr mod | ATXN2 expr inh | IL1B secr inh
O=C(Nc1cccc(-c2nc3ccccc3o2)c1)c1cc([N+](=O)[O-])ccc1N1CCOCC1 | . | . | . | 4% | . | .
CCn1c(-c2cccc(OC)c2)nc2cc(NC(C)=O)cc(C(=O)N(C)CC3COCCO3)c21 (configuration not stated) | i | . | . | 0% | . | .
COc1cc2cc(C(=O)Nc3ccc4c(c3)OCCO4)[nH]c2cc1OC | i | 0% | 0% | 3% | . | -10
CCOc1ccc(Nc2nc(-c3c(C)nc4ccccn34)cs2)cc1 | . | . | . | . | -9% | .
O=S(=O)(NCC(Nc1ccc(Cl)cc1)c1ccccc1)c1ccccc1 (configuration not stated) | . | 4.6µM* | ? | ? | ? | -92*
O=c1[nH]c2ccccc2nc1/C=C/c1ccc(Cl)cc1 | . | 18µM* | 21µM* | 8% | -9% | 6
COc1ccc(/C=N/NC(=O)COc2ccccc2-c2ccccc2)cc1 | ? | 0.82µM* | 0.92µM* | -1% | -38% | 106
Cc1ccc2nc(SCC(=O)OCc3ccccc3)nc(=O)n2c1 | i | 6% | 22% | -1% | -2% | -56*
CCN(CC)c1cc(CS(=O)c2ccccc2)nc(-c2ccccc2)n1 (configuration not stated) | i | ? | 1% | -4% | -14% | -50*
CC1=NN(C(N)=S)C(=O)C1N=Nc1ccc(Br)cc1 (configuration not stated) | ? | 13% | -3% | 0% | 41% | 1
CCCCn1c(NCc2cc(C)ccc2O)nc2ccccc21 | i | . | . | 16µM* | . | -12
O=C(NC(c1ccccc1)c1cnccn1)C1CCN(Cc2ccc(Cl)c(Cl)c2)CC1 (configuration not stated) | ? | . | . | 0% | ? | -24
CCC1CO/C(=C(\C(Cl)=C(Cl)Cl)[N+](=O)[O-])N1 (configuration not stated) | i | 3% | -1% | 0% | -6% | -61*
CC(=O)c1ccc(Sc2ccccn2)c([N+](=O)[O-])c1 | ? | 10% | -11% | 2% | 4% | -24
CCOC(=O)c1cc(-c2ccccc2)n(CCC(=O)NCc2ccccc2Cl)c1C | . | . | . | 5% | . | .
Cc1cccc(C2C=C(c3ccc(C)c(C)c3)Nc3nnnn32)c1 (configuration not stated) | . | . | . | 10% | 12% | .
Oc1ccc(Cl)cc1N=Cc1sc2ccccc2c1Cl | i | 143% | 21µM* | 9% | -11% | -23
O=C(O)Cc1cn(Cc2ccc(F)cc2)c2ccccc12 | i | 7% | -3% | 1% | -9% | 33
